# Source: PubChem BioAssay
# Shown are actives, neighbours in structure and some others; about 7.5% of the full set was active somewhere.
# FLuc modulator = firefly luciferase modulation, counter-screen for miR-21 project. AID 588342. hit rate 6.9% among 360,000. purified FLuc, Km substrates, luminescence inhibition. Potency, µM (titrated, usually from 57.5 µM), for the others: at the highest dose activity change, negative = inhibition, actives largely listed as inhibitors;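 note: plate controls were vehicle for no effect and reference inhibitor for full effect; nearly all actives have a fitted effect of over 55% in size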
# Target sequence (P08659 whole entry, looked up): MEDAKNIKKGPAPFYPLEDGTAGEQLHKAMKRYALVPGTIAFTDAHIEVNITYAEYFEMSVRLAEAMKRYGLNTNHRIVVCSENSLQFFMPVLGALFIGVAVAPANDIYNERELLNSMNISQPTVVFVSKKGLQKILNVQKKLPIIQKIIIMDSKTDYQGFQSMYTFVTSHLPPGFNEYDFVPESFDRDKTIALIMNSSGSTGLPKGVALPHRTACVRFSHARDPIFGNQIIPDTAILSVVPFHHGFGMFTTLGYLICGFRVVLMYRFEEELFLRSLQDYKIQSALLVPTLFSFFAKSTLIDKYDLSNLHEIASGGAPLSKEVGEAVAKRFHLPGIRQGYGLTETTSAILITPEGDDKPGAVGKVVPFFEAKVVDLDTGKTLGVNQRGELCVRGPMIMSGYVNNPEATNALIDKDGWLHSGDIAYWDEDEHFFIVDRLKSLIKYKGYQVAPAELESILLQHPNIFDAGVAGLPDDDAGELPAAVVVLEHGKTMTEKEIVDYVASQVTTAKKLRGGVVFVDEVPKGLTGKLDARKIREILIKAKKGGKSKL
#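 Purified P. pyralis luciferase (10nM final) with 10uM D-luciferin and 10uM ATP (Km levels) in 50mM Tris acetate pH 7.5, 10mM Mg acetate, 0.01% Tween-20, 0.05% BSA; qHTS 6-point titration, ~60 µM downward; luminescence read.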
# Rab9 promoter act = activators of Rab9 promoter. Potency, µM (titrated, usually from 9.22 µM), for the others: top-dose activation, negative = inhibition, hits mostly activators. Huh7 Rab9 promoter-luciferase reporter, luminescence, 24 h. hit rate 2.8% among 320,000. AID 485297; note: % of control where 0% means no effect; nearly all actives have a fitted effect of over 60% in size
#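 Rab9 promoter-driven luciferase in stably transfected Huh7 cells; 1500 cells/well rested 2 h, exposed to compound in DMSO for 24 h at 37 °C, 5% CO2. Luminescence read 10 min after adding luciferase reagent at ambient temperature.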
# ELG1 genotoxic = induces genotoxicity in HEK293T cells with luciferase-tagged ELG1. hit rate 1.3% among 330,000. HEK293T ELG1-luciferase reporter, luminescence, 16 h. Potency, µM (series often up to 46 µM), for the others: top-dose activity change, positive = activation, most hits filed as activators. AID 504466; note: % of control where 0% means no effect; nearly all actives have a fitted effect of over 60% in size
#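 Genotoxic stress is detected as increased luminescence from luciferase-tagged ELG1 in HEK293T cells, measured with ONE-Glo after a 16 hr treatment at 37 °C.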
# SMN2 splice enh = SMN2 splice variant enhancement. HEK293 SMN2-luciferase splicing reporter, luminescence, 30-36 h. Potency, µM (doses to about 46.1 µM), without a hit: at the highest dose activity change, positive = activation, hits mostly activators. hit rate 2.8% among 210,000; note: % of control where 0% means no effect; nearly all actives have a fitted effect of over 55% in size
#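 qHTS luciferase splicing reporter: luminescence rises when SMN2 exon 7 is included in transfected HEK293 cells. Compound exposure lasted 30-36 h at 37C, with 4.5 mM final sodium butyrate as control, followed by a ONE-Glo read.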
# NPC1 promoter act = activates the NPC1 promoter | Huh7 NPC1 promoter luciferase reporter, 24 h | Potency, µM (series often up to 9.22 µM), inactives show at the highest dose activation, most hits filed as activators | hit rate 2.4% among 320,000; note: % of control where 0% means no effect; nearly all actives have a fitted effect of over 60% in size
#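 In 1536-well qHTS, Huh7 cells harboring an NPC1 promoter–luciferase construct received compound for 24 h; activation was quantified by luminescence following luciferase reagent addition.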
# * hit, by the source's call; ? = inconclusive; . = no result shown; ! = a repeat was not active; [ ] = dose if it differs, or a comment. Calls come from the whole dose curve; as a rule, active = well fitted curve in the direction sought with a large enough effect; inconclusive = small, poorly fitted or top-dose-only effect, or another doubt; inactive = no such curve, though single readings can be large; an effect the other way counts as inactive or inconclusive. Potency is the fitted concentration of half-maximal effect.
SMILES,FLuc modulator,Rab9 promoter act,ELG1 genotoxic,SMN2 splice enh,NPC1 promoter act
O=C(Cn1ncc2c(Cl)cccc21)NCc1cccc(F)c1,-2%,.,.,.,.
C=CCn1c(C)nnc1SCC(=O)Nc1nccs1,4%,0.089µM*,1%,.,?
Clc1ccc(OCCCc2nc(-c3cccnc3)no2)c(Cl)c1,-20%,4%,-4%,.,7%
COc1ccccc1OCc1cc(C(=O)N(C)CCC2CCCCO2)no1 (configuration not stated),12µM*,1.6µM*,10µM*,.,2.5µM*
CC(C)c1c(C(=O)N/N=C/c2ccoc2)nnn1-c1nonc1N,?,0%,3%,.,0%
Cc1cc(NC(=O)c2cccc(COc3ccc(Br)cc3)c2)no1,9.5µM*,0.45µM*,0.65µM*,0.35µM*,0.35µM*
CCCCC(CC)CNC(=O)CN1C(=O)NC2(CCc3ccccc32)C1=O (configuration not stated),-1%,-3%,1%,.,-3%
C=CCn1c(COc2ccc3c(c2)CCCC3)nnc1SCC(=O)Nc1cccc(SC)c1,13µM*,8%,-8%,8%,11%
O=C(Nc1cccnc1Cl)c1cc2ccccc2o1,5.4µM*,1.3µM*,9.2µM*,.,1.6µM*
Cc1ccccc1/C=C/c1cccc[n+]1C,3%,-32%,-9%,.,-27%
COc1ccccc1NC(=O)CSc1nnc(NC(=O)Nc2ccc(C)cc2)s1,2.1µM*,.,.,.,.
COc1c(Cl)cc(C(=O)Nc2cc(-c3nc4ccccc4[nH]3)ccc2C)cc1Cl,?,.,.,-40%,.
CCOc1ccc(NS(=O)(=O)c2ccc3[nH]cc(C(=O)NCCOC)c(=O)c3c2)cc1,11µM*!,2µM*,?,13µM*!,2.5µM*
CCOc1ccc(S(=O)(=O)N(CC(=O)NCc2cccnc2)c2ccc(C)cc2)cc1,1%,0%,-5%,.,-4%
Cc1c(/C=N/Nc2ccc(F)cc2)c(O)n(C)c(=O)c1C#N,24µM*,-7%,4%,.,2%
O=C(O)/C=C/C(=O)Nc1ccc(-n2nccc2C(F)(F)F)cc1,17µM*,9%,1%,.,-1%
COc1ncc2nc(CCc3ccccc3)c(=O)n(C)c2n1,.,.,.,14µM*,.
COc1cccc(C(=O)Nc2cc3cc(OC)ccc3oc2=O)c1,0%,.,.,2%,.
Cc1ccc(-c2cc(C(=O)N3CCCCCC3)no2)cc1,1.5µM*,0.56µM*,?,.,0.5µM*
CC1CCC2(CC1)NC(=O)N(CC(=O)Nc1nc(-c3ccc(F)cc3)cs1)C2=O (configuration not stated),-2%,-12%,-5%,4%,0%
Cc1ccc(N(Cc2ccccc2)C(=O)c2ccc(C)c(S(=O)(=O)N3CCOCC3)c2)cc1,-2%,-1%,-13%,.,-3%
CCOC(=O)N1CCN(S(=O)(=O)c2ccc([N+](=O)[O-])cc2)CC1,-1%,6%,3%,-15%,1%
O=C(Nc1ccc2c(c1)OCO2)c1cc(-c2ccccc2Cl)on1,5.4µM*,1.6µM*,9.2µM*,.,2.5µM*
CCCc1cc(N2CCCC(C(=O)Nc3ccc(OC)cc3OC)C2)n2ncnc2n1 (configuration not stated),1%,-4%,-7%,-42%,-1%
CC(C)c1nnc(NC(=O)COc2ccc3ccccc3c2)s1,3%,1%,7%,.,1%
SMILES,FLuc modulator,Rab9 promoter act,ELG1 genotoxic,SMN2 splice enh,NPC1 promoter act
O=C(N/N=C/c1ccc(Br)s1)c1ccco1,21µM*,?,?,.,?
C=CCNCCOc1cccc(Br)c1,-1%,-1%,1%,7%,0%
CCc1ccc(C(=O)COC(=O)[C@@H](NC(N)=O)[C@@H](C)CC)cc1,1.3µM*,?,?,-3%,18%
CC(C)c1ccc(/C=C/C(=O)Nc2nncs2)cc1,0.76µM*,0.5µM*,?,18µM*,0.89µM*
COc1cccc(NC(=O)Nc2ccc3nc(C)c(C)nc3c2)c1,?,26%,-7%,.,23%
COc1cccc(/C=N/NC(=O)CSCC(=O)Nc2ccccc2)c1O,?,-46%,1%,.,-33%
